# PubChem BioAssay (Tox21)
# “And” between values parts separate entries of the source, which are not always exact repeats. Identical values can stand only once. A number with no mark means an inactive call. Records with an inconclusive call do not appear. Entries that show only a call come without a potency. The source made the active and inactive calls. Unless noted, calls come from the whole dose curve; as a rule, active = well fitted curve in the direction sought with a large enough effect in the repeat runs; inconclusive = weak or mixed curves; inactive = no such curve, though single readings can be large; an effect the other way counts as inactive or inconclusive.
# Tests used:
# [1] = qHTS assay for small molecules that induce genotoxicity in human embryonic kidney cells expressing luciferase-tagged ATAD5 (AID 651632); note: nearly all actives have a fitted effect of over 15% in size; note: potency is the fitted concentration of half-maximal effect
# How it was run: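 Test compounds were delivered by pin tool onto HEK293T reporter cells (2,000/well) expressing ATAD5 fused to luciferase. After 16 hr at 37C, 5% CO2, Amplite was added for 30 min at room temperature and luminescence was measured.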
# [2] = qHTS assay for small molecules that induce genotoxicity in human embryonic kidney cells expressing luciferase-tagged ATAD5 - cell viability (AID 651634; calls by dose curve; note: nearly all actives have a fitted effect of over 25% in size; note: potency is the fitted concentration of half-maximal effect)
# How it was run: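 Quantitative high-throughput format. HEK293T cells expressing ATAD5 fused to luciferase were plated at 2,000 cells/well and treated 15.5 hr with compound versus DMSO. Viability was determined by fluorescent live-cell protease substrate, 30 min at 37C.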
# [3] = qHTS assay to test for compound auto fluorescence at 590 nm (red) in HepG2 cells (AID 720674)
# How it was run: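 Seeding: 2,000 HepG2 cells/well, MEM/10% FBS, overnight 37 C. Dosing: compound vs DMSO. Incubation: 1 hr, 37 C, 5% CO2. Read: fluorescence 540 ex/590 em, Rose Bengal sodium as red reference.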
# [4] = qHTS assay to test for compound auto fluorescence at 535 nm (green) in HepG2 cells (AID 720675)
# [5] = qHTS assay to test for compound auto fluorescence at 460 nm (blue) in HEK293 cells (AID 720678); note: potency is the fitted concentration of half-maximal effect
# How it was run: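 Blue read-out at excitation 405 nm and emission 460 nm follows overnight compound exposure of HEK293 cells at 37C in 5% CO2. Activity is given as auto fluorescence equivalency to triamterene.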
# [6] = qHTS assay to test for compound auto fluorescence at 590 nm (red) in HEK293 cells (AID 720679)
# How it was run: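 Red channel, Ex/Em 540/590nm; signal expressed as equivalency to Rose Bengal sodium. HEK293, 2,000 cells/well, 10% dialyzed FBS; 23 nL compound pinned after 4-5 hr attachment; overnight 37C/5% CO2 before reading.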
# [7] = qHTS assay to test for compound auto fluorescence at 535 nm (green) in HEK293 cells (AID 720680)
# [8] = qHTS assay to test for compound auto fluorescence at 460 nm (blue) in HEK293 cell free culture (AID 720681); note: potency is the fitted concentration of half-maximal effect
# How it was run: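 Compounds were added to cell-free DMEM with 10% FBS and fluorescence read directly. The blue channel used 405 nm excitation and 460 nm emission, with triamterene as the reference fluorophore.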
# [9] = qHTS assay to test for compound auto fluorescence at 590 nm (red) in HepG2 cell free culture (AID 720684)
# How it was run: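 Rose Bengal sodium served as the reference for red signal. Test compounds were dispensed into serum-containing MEM (10% FBS) without cells, and plates were read at 540/590 nm.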
# [10] = qHTS assay to test for compound auto fluorescence at 460 nm (blue) in HepG2 cell free culture (AID 720685); note: potency is the fitted concentration of half-maximal effect
# How it was run: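 Cell-free plates of MEM plus 10% FBS received 23 nL compound or DMSO vehicle; blue-channel (405/460 nm) intensity scored against triamterene as reference fluorophore.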
# [11] = qHTS assay to test for compound auto fluorescence at 535 nm (green) in HepG2 cell free culture (AID 720686)
# [12] = qHTS assay to test for compound auto fluorescence at 460 nm (blue) in HepG2 cells (AID 720687); note: potency is the fitted concentration of half-maximal effect
# How it was run: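 HepG2 cells in MEM with 10% FBS, attached overnight at 37 C, were exposed to compound or DMSO for 1 hr at 37 C, 5% CO2. Blue fluorescence was read at 405/460 nm, with triamterene as reference fluorophore.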
# [13] = qHTS assay for small molecule agonists of the p53 signaling pathway - cell viability (AID 651633; calls by dose curve; note: nearly all actives have a fitted effect of over 30% in size; note: potency is the fitted concentration of half-maximal effect)
# How it was run: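 p53RE-bla cells were treated with compound for 16 hours at 37 C. Cytotoxicity was then measured as CellTiter-Glo luminescence after 30 min at room temperature.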
# [14] = qHTS assay to test for compound auto fluorescence at 535 nm (green) in HEK293 cell free culture (AID 720682)
# How it was run: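 Green-channel intensity (Ex/Em 485/535 nm) was recorded from compound-treated wells containing only DMEM with 10% FBS. Fluorescein provided the equivalency standard.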
# [15] = qHTS assay to test for compound auto fluorescence at 590 nm (red) in HEK293 cell free culture (AID 720683)
# How it was run: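 Cell-free wells of DMEM with 10% FBS received compound, and intrinsic fluorescence was read at excitation/emission 540/590 nm. Values expressed as equivalence to Rose Bengal sodium.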
# [16] = biological target: Glucocorticoid receptor (Homo sapiens) (UniProt P04150); assay: qHTS assay to identify small molecule agonists of the glucocorticoid receptor (GR) signaling pathway (AID 720691; active = well fitted activation curve with a large enough effect in the signal ratio in the repeat runs, not every such curve was filed as active; the % refers to the signal ratio); conditions: GR-bla HeLa, beta-lactamase reporter ratio, 18 h; activation: at 62.4 µM (top of the series)
# How it was run: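 A HeLa cervical cancer line expressing GR and a glucocorticoid response element-driven beta-lactamase gene is treated with compounds for 18 h; LiveBLAzer B/G FRET substrate is then applied and fluorescence read.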
# [17] = biological target: Glucocorticoid receptor (Homo sapiens) (UniProt P04150); assay: qHTS assay to identify small molecule antagonists of the glucocorticoid receptor (GR) signaling pathway (AID 720692; active = well fitted inhibition curve with a large enough effect in the signal ratio in the repeat runs, not every such curve was filed as active; the % refers to the signal ratio; note: potency is the fitted concentration of half-maximal effect)
# How it was run: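 GRE-bla HeLa line, dex-stimulated (5 nM final). Compound exposure 18 h, 37 C. Beta-lactamase FRET read after 2 h RT substrate.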
# [18] = qHTS assay for small molecule disruptors of the mitochondrial membrane potential - cell viability (AID 720634; calls by dose curve;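 note: human HepG2 liver cancer cells; nearly all actives have a fitted effect of over 20% in size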)
# How it was run: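 Same-well counter-screen: following the MMP dye addition, CellTiter-Glo was added to 1 hr compound-treated HepG2 cells and luminescence read after 30 min at room temperature.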
# [19] = qHTS assay for small molecule disruptors of the mitochondrial membrane potential (AID 720635); note: potency is the fitted concentration of half-maximal effect
# How it was run: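 HepG2 cells exposed to compound 1 hr at 37C, then Mito-MPS dye 30 min. Ratio read of aggregate (540/590 nm) versus monomer (490/535 nm) fluorescence.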
# Tags give direction and shape of the fitted curve or compound fluorescence and quenching.
# Glucocorticoid receptor (Homo sapiens), sequence (P04150 whole entry, looked up): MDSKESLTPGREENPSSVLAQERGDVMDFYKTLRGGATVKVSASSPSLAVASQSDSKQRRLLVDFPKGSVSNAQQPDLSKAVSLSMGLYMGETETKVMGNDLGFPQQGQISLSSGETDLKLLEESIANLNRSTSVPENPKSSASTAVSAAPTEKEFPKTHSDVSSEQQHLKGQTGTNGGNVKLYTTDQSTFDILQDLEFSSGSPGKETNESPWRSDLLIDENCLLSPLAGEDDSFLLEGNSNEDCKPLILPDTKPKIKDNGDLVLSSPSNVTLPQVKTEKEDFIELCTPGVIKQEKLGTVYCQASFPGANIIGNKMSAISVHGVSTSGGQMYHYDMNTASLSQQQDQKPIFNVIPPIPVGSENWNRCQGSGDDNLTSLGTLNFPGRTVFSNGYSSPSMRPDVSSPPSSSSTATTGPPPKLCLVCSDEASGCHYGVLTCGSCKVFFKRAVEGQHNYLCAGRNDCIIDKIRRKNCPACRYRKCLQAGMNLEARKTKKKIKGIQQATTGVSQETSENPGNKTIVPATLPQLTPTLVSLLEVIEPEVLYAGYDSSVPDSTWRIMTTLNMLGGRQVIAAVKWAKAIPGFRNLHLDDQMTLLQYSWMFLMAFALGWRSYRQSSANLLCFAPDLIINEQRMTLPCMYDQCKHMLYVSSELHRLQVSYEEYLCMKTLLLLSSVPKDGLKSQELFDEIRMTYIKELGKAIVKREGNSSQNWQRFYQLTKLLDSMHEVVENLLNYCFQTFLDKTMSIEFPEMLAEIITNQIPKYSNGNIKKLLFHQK
smiles,measurement,setting,value
CCOC(=O)c1nc(C(Cl)(Cl)Cl)n(-c2ccc(Cl)cc2Cl)n1,Potency,[1],inactive
same,Potency,[2],inactive
same,Potency,[3],inactive
same,Potency,[4],inactive
same,Potency,[5],inactive
same,Potency,[6],inactive
same,outcome,[7],inactive
same,Potency,[8],inactive
same,Potency,[9],inactive
same,Potency,[10],inactive
same,Potency,[11],inactive
same,Potency,[12],inactive
c1cc(C(c2ccc(OCC3CO3)cc2)c2ccc(OCC3CO3)cc2)ccc1OCC1CO1 (stereo not given),Potency,[1],inactive
same,Potency,[13],inactive
same,Potency,[3],inactive
same,Potency,[5],inactive
same,outcome,[7],inactive
same,Potency,[8],inactive
same,outcome,[14],inactive
same,Potency,[15],inactive
same,Potency,[9],inactive
same,Potency,[10],inactive
same,Potency,[11],inactive
same,Potency,[12],inactive
same,Potency,[16],inactive
same,Potency,[17],49 µM (active)
CC1(C)CCC(C)(C)c2cc(C(=O)Nc3ccc(C(=O)O)cc3)ccc21,Potency,[1],inactive
same,Potency,[13],61.1 µM (active)
same,Potency,[18],inactive
same,Potency,[19],54.5 µM (active)
same,Potency,[3],inactive
same,Potency,[4],inactive
same,Potency,[5],inactive
same,Potency,[6],inactive
same,outcome,[7],inactive
same,Potency,[8],inactive
same,outcome,[14],inactive
same,Potency,[9],inactive
same,Potency,[10],inactive
same,Potency,[11],inactive
same,Potency,[12],inactive
Nc1ccccc1O,Potency,[1],inactive
same,Potency,[18],inactive
same,Potency,[19],60.3 µM (active)
same,Potency,[3],inactive
same,Potency,[4],inactive
same,Potency,[5],inactive
same,Potency,[6],inactive
same,outcome,[7],inactive
same,Potency,[8],inactive
same,outcome,[14],inactive
same,Potency,[15],inactive
same,Potency,[9],inactive
same,Potency,[10],inactive
same,Potency,[11],inactive
same,Potency,[12],inactive
same,Potency,[16],inactive
CCN(Cc1cccnc1)C(=O)c1cccc(Cl)c1[C@]1(C)C(=O)N(Cc2ccc(OC)cc2OC)c2ccc(Cl)cc21,Potency,[1],inactive
same,Potency,[2],9.05 µM (active)
same,Potency,[18],inactive
same,Potency,[19],8.07 µM (active)
same,Potency,[3],inactive
same,Potency,[4],inactive
same,Potency,[5],inactive
same,Potency,[6],inactive
same,Potency,[8],inactive
same,Potency,[15],inactive
same,Potency,[9],inactive
same,Potency,[10],inactive
same,Potency,[11],inactive
same,Potency,[12],inactive
O=CC=C(c1ccccc1)c1ccccc1,Potency,[1],inactive
same,Potency,[2],inactive
same,Potency,[19],30.9 µM (active)
same,Potency,[3],inactive
same,Potency,[4],inactive
same,Potency,[5],inactive
same,Potency,[6],inactive
same,outcome,[7],inactive
same,Potency,[8],inactive
same,outcome,[14],inactive
same,Potency,[15],inactive
same,Potency,[9],inactive
same,Potency,[10],inactive
same,Potency,[11],inactive
same,Potency,[12],inactive
Oc1ccc2cc(SSc3ccc4cc(O)ccc4c3)ccc2c1,Potency,[1],inactive
same,Potency,[13],inactive
same,Potency,[18],inactive
same,Potency,[19],38.6 µM (active) and 24.3 µM (active)
same,Potency,[3],inactive
same,Potency,[5],inactive
same,Potency,[6],inactive
same,outcome,[7],inactive
same,Potency,[8],inactive
same,outcome,[14],inactive
same,Potency,[15],inactive
same,Potency,[9],inactive
same,Potency,[10],inactive
same,Potency,[11],inactive
same,Potency,[12],inactive
OCCN(CCO)c1nc(N2CCCCC2)c2nc(N(CCO)CCO)nc(N3CCCCC3)c2n1,Potency,[1],inactive
same,Potency,[18],inactive
same,Potency,[3],inactive
same,Potency,[4],inactive
same,Potency,[5],12.6 µM [fluorescent] (active)
same,Potency,[6],inactive
same,Potency,[8],12.6 µM (active)
same,outcome,[14],inactive
same,Potency,[15],inactive
same,Potency,[9],inactive
same,Potency,[10],12.6 µM [fluorescent] (active)
same,Potency,[11],inactive
same,Potency,[12],12.6 µM [fluorescent] (active)
OCCN1CCN(CC/C=C2/c3ccccc3Sc3ccc(C(F)(F)F)cc32)CC1,Potency,[1],inactive
same,Potency,[13],29.8 µM (active)
same,Potency,[3],inactive
same,Potency,[5],inactive
same,outcome,[7],inactive
same,Potency,[8],inactive
same,outcome,[14],inactive
same,Potency,[15],inactive
same,Potency,[9],inactive
same,Potency,[11],inactive
same,Potency,[12],inactive
O=Cc1cc(O)ccc1Br,Potency,[1],inactive
same,Potency,[2],inactive
same,Potency,[18],inactive
same,Potency,[19],62 µM (active)
same,Potency,[3],inactive
same,Potency,[4],inactive
same,Potency,[5],inactive
same,Potency,[6],inactive
same,outcome,[7],inactive
same,Potency,[8],inactive
same,outcome,[14],inactive
same,Potency,[9],inactive
same,Potency,[10],inactive
same,Potency,[11],inactive
same,Potency,[12],inactive
same,Potency,[16],inactive
O=c1[nH]sc2ccccc12,Potency,[1],inactive
same,Potency,[2],inactive
same,Potency,[18],inactive
same,Potency,[19],27.3 µM (active)
same,Potency,[3],inactive
same,Potency,[4],inactive
same,Potency,[5],inactive
same,Potency,[6],inactive
same,outcome,[7],inactive
same,Potency,[8],inactive
same,outcome,[14],inactive
same,Potency,[15],inactive
same,Potency,[9],inactive
same,Potency,[10],inactive
same,Potency,[11],inactive
same,Potency,[12],inactive
Cc1cc(O)c2ccccc2c1O,Potency,[1],inactive
same,Potency,[2],inactive
same,Potency,[18],inactive
same,Potency,[3],inactive
same,Potency,[5],inactive
same,outcome,[7],inactive
same,Potency,[8],inactive
same,Potency,[9],inactive
same,Potency,[10],inactive
same,Potency,[11],inactive
same,Potency,[12],inactive
Cc1cccc(CN2CCN(C(c3ccccc3)c3ccc(Cl)cc3)CC2)c1 (stereo not given),Potency,[1],inactive
same,Potency,[2],inactive
same,Potency,[18],inactive
same,Potency,[19],inactive
same,"fluorescence, relative to Rose Bengal",[3],-0.676% [at 18.6 µM]
same,"fluorescence, % of fluorescein control",[4],0.0228% [at 18.6 µM]
same,"fluorescence, % of triamterene",[5],0.0825% [at 18.6 µM]
same,"fluorescence, % of fluorescent control",[6],0.431% [at 18.6 µM]
same,"fluorescence, % of fluorescein",[7],0.0512% [at 18.6 µM]
same,"fluorescence, % of fluorescent control",[8],-0.0116% [at 18.6 µM]
same,activity change,[14],-0.0053% [at 18.6 µM]
same,"fluorescence, % of fluorescent control",[15],0.0211% [at 18.6 µM]
same,"fluorescence, % of Rose Bengal",[9],0.0634% [at 18.6 µM]
same,"fluorescence, % of fluorescent control",[10],-0.0261% [at 18.6 µM]
same,"fluorescence, % of fluorescein control",[11],-0.0169% [at 18.6 µM]
same,"fluorescence, % of fluorescent control",[12],-0.0938% [at 18.6 µM]
same,Potency,[16],inactive
same,Potency,[17],inactive
CC(C)(C)NC(=O)[C@@H]1C[C@@H]2CCCC[C@@H]2CN1C[C@@H](O)[C@H](Cc1ccccc1)NC(=O)[C@H](CC(N)=O)NC(=O)c1ccc2ccccc2n1,Potency,[1],inactive
same,Potency,[18],inactive
same,Potency,[19],43.8 µM (active)
same,Potency,[3],inactive
same,Potency,[4],inactive
same,Potency,[5],inactive
same,Potency,[6],inactive
same,outcome,[7],inactive
same,Potency,[8],inactive
same,outcome,[14],inactive
same,Potency,[15],inactive
same,Potency,[9],inactive
same,Potency,[11],inactive
same,Potency,[12],inactive
Cc1[nH]nc2c1N=C(c1ccccc1Cl)c1cc([N+](=O)[O-])ccc1N2,Potency,[1],1.93 µM (active)
same,Potency,[2],30.6 µM (active)
same,Potency,[18],inactive
same,Potency,[19],3.06 µM (active)
same,Potency,[3],inactive
same,Potency,[4],inactive
same,Potency,[5],inactive
same,Potency,[6],inactive
same,outcome,[7],inactive
same,Potency,[8],inactive
same,outcome,[14],inactive
same,Potency,[15],inactive
same,Potency,[9],inactive
same,Potency,[10],inactive
same,Potency,[12],inactive
